# Experimental data: PubChem BioAssay (NCATS)
# Inconclusive results are not listed. Calls of active or inactive are those of the source. Unless noted, calls come from the whole dose curve; as a rule, active = well fitted curve in the direction sought with a large enough effect; inconclusive = small, poorly fitted or top-dose-only effect, or another doubt; inactive = no such curve, though single readings can be large; an effect the other way counts as inactive or inconclusive.
# Key:
# [1] = biological target: Catechol O-methyltransferase (Homo sapiens) (UniProt P21964); experiment: Confirmatory Screen for Target Class Profiling of Small Molecule Inhibitors of Methyltransferases (AID 1745852; calls by dose curve; note: potency is the fitted concentration of half-maximal effect); conditions: MTase-Glo luminescence, SAH detection, recombinant enzyme; measured here: COMT max response; stronger effect = lower value
# [2] = biological target: Guanidinoacetate N-methyltransferase (Homo sapiens) (UniProt Q14353); experiment: as above; conditions: MTase-Glo luminescence, SAH detection, recombinant enzyme; activity change, negative = inhibition: at 57.3 µM (top of the series) unless noted; series mostly up to 57.3 µM
# [3] = biological target: Nicotinamide N-methyltransferase (Homo sapiens) (UniProt P40261); experiment: as above; conditions: MTase-Glo luminescence, SAH detection, recombinant enzyme; measured here: NNMT max response; stronger effect = lower value
# [4] = biological target: Phenylethanolamine N-methyltransferase (Homo sapiens) (UniProt P11086); experiment: as above; conditions: MTase-Glo luminescence, SAH detection, recombinant enzyme; measured here: PNMT max response; stronger effect = lower value
# [5] = AP1 Signaling Pathway (AID 357; active = well fitted curve in either direction with a large enough effect, not every such curve was filed as active; note: % is set by controls: 0 for no effect and ±100 for the full control effect); conditions: ME-180 AP-1-bla reporter, EGF-induced, beta-lactamase ratio, 5 h; at 7.69 µM (top of the series) unless noted
# Procedure, shortened: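 ME-180 cells with beta-lactamase reporter under AP-1 response element, stimulated with EC50 EGF; compounds tested in titration series, 5 h at 37 °C. CCF4 substrate added 2.5 h at room temperature; 460/530 nm emission ratio gave %activity and AC50.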
# [6] = biological target: Cytochrome P450 1A2 (Homo sapiens) (UniProt P05177); experiment: p450-cyp1a2 (AID 410; calls by dose curve;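 note: -100% = full effect of reference inhibitor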); conditions: recombinant CYP1A2, luciferin-ME demethylation, luminescence; series mostly up to 57 µM
# Procedure, shortened: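 Human CYP1A2 (20nM) demethylated Luciferin-ME at its Km (100uM) in 100mM KPO4. After 10 min compound preincubation, NADPH regeneration ran the reaction 60 min at room temperature. Luciferin was read by luminescence, normalized to 57 uM furafylline.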
# [7] = NFAT Signaling Pathway (AID 444; active = well fitted curve in either direction with a large enough effect, not every such curve was filed as active;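 note: carbachol stimulus at about its EC50 of 1 µM final; % is set by controls: 0 for no effect and ±100 for the full control effect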); conditions: Jurkat NFAT-bla M1, carbachol, beta-lactamase ratio, 5 h; at 7.69 µM (top of the series) unless noted
# Procedure, shortened: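 Jurkat cells with NFAT-driven β-lactamase reporter and co-expressed M1 receptor, stimulated with carbachol (final 1 uM, ~EC50), compound titration, 5 h at 37 °C. CCF4 loaded 1 h at RT; 460/530 nm ratio gave %activity and AC50.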
# [8] = biological target: Glucocorticoid receptor (Homo sapiens) (UniProt P04150); experiment: GR-EFC Redistribution (AID 451; calls by dose curve; note: potency is the fitted concentration of half-maximal effect); conditions: CHO-K1 GR-EFC translocation, beta-gal luminescence, 2 h
# Procedure, shortened: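 CHO-K1 cells expressing nuclear EA and GR-ED fragments of b-gal; compounds titrated up to 46 uM final, 2 h at 37 C. GR nuclear translocation read as complemented b-gal luminescence after 1 h RT detection.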
# [9] = biological target: 3',5'-cyclic-AMP phosphodiesterase 4B (Homo sapiens) (UniProt Q07343); experiment: qHTS Assay for Inhibitors of PDE-IV (AID 607; active = well fitted activation curve with a large enough effect in the main read-out, with a control signal flat, not every such curve was filed as active; note: % of control where 0% means no effect); conditions: HEK293 ACTOne CNG channel cells, membrane potential fluorescence; series mostly up to 22.9 µM
# Procedure, shortened: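 HEK293 ACTOne cells with CNG channel (1000/well), endogenous PDE4; membrane potential dye, compounds up to 22.9 uM final. Fluorescence Ex 535/Em 590; RO 20-1724 (100 uM final) as reference.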
# [10] = biological target: Guanine nucleotide-binding protein G(i) subunit alpha-1 (Homo sapiens) (UniProt P63096); experiment: qHTS Assay for Inhibitors of RGS12 GoLoco Motif Activity (Green Fluorophore) (AID 879); conditions: Galphai1/FITC-RGS12 GoLoco peptide, fluorescence polarization; series mostly up to 57.1 µM;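 note: 0% = labeled peptide with Gαi1 and full inhibition = labeled peptide alone without protein; negative values mean loss of peptide binding seen as reduced polarization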
# Procedure, shortened: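 Fluorescence polarization assay: 50 nM Gαi1 with 10 nM FITC-labeled RGS12 GoLoco peptide in 10 mM Tris pH 7.5, 150 mM NaCl, 0.1 mM GDP, 0.05% NP40, 10 min at room temperature with compound.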
# [11] = biological target: Cytochrome P450 3A4 (Homo sapiens) (UniProt P08684); experiment: qHTS Assay for Activators of Cytochrome P450 3A4 (AID 885); conditions: recombinant CYP3A4, Luciferin-PPXE luminescence, 60 min; series mostly up to 57.1 µM; note: nearly all actives have a fitted effect of over 65% in size
# Procedure, shortened: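 Human CYP3A4 (20 nM) with Luciferin-PPXE at 25 uM (its KM) in 200 mM KPO4; 10 min compound preincubation, then NADPH regeneration and 60 min reaction at RT. Luciferin read by luminescence; normalized to 57 uM ketoconazole full inhibition.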
# [12] = qHTS Assay for Identification of Small Molecule Antagonists for NFkB Signaling Pathway (AID 895; active = well fitted inhibition curve with a large enough effect in the signal ratio, with a control signal flat, not every such curve was filed as active; the % refers to the signal ratio; note: potency is the fitted concentration of half-maximal effect); conditions: NFkB beta-lactamase reporter cells, FRET ratio 460/530; stimulated with 10 pM TNF alpha
# Procedure, shortened: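 ME-180 NFkB-bla cells (beta-lactamase under NFkB response element), plated overnight, treated with compound then 10 pM TNF alpha (about EC50) for 5 hrs at 37 C. LiveBLAzer FRET read at 460/530 nm emission, 405 nm excitation.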
# [13] = biological target: Muscarinic acetylcholine receptor M1 (Rattus norvegicus) (UniProt P08482); experiment: qHTS Assay for Antagonists of Acetylcholine Muscarinic M1 Receptor: Kinetic Measurement of Intracellular Calcium Response (AID 943); conditions: M1-expressing cells, kinetic intracellular calcium fluorescence; series mostly up to 35.3 µM;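 note: Fluo-4 calcium signal as peak divided by basal fluorescence over 4 min; nearly all actives have a fitted effect of over 75% in size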
# Procedure, shortened: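 CHO cells stably expressing rat M1 were loaded with no-wash Fluo-4 dye for 1 h at 37C, pre-incubated 10 min with compound, then challenged with EC80 carbachol (100 nM final); kinetic calcium read 4 min, peak/basal ratio.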
# [14] = biological target: Pyruvate kinase (Leishmania mexicana) (UniProt Q27686); experiment: qHTS Validation Assay for Inhibitors of Leishmania Mexicana Pyruvate Kinase (AID 945);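 note: 0% = DMSO only neutral control wells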; conditions: purified L. mexicana pyruvate kinase, enzyme activity, E451W mutant enzyme; series mostly up to 57.5 µM
# Procedure, shortened: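 Eight-point qHTS titrations in triplicate, data normalized to DMSO neutral control. Reaction: 0.2 nM LmPYK E451W mutant, 0.5 mM PEP, 0.1 mM ADP, 7 mM MgCl2, pH 7.2, one hour at room temperature; luminescent ATP detection.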
# [15] = biological target: Pyruvate kinase PKM (Homo sapiens) (UniProt P14618); experiment: qHTS Assay for Activators of Human Muscle Pyruvate Kinase (AID 954; active = well fitted curve in the direction sought with a large enough effect, not every such curve was filed as active;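 note: 0% = uninhibited enzyme and -100% = no enzyme or full thiadiazolimine inhibition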); conditions: purified human muscle pyruvate kinase, luciferase-coupled luminescence, 1 h; series mostly up to 57.5 µM
# Procedure, shortened: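 Purified human PKM2 (0.1 nM) with 0.5 mM PEP (Km) and 0.1 mM ADP in 50 mM imidazole pH 7.2, KCl, MgCl2, 1 h at room temperature; ATP formed read by coupled luciferase luminescence. Normalized to no-enzyme/110 uM thiadiazolimine inhibition; 0.3 nM enzyme column for activation.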
# [16] = biological target: Alpha-galactosidase A (Homo sapiens) (UniProt P06280); experiment: Counterscreen for Glucocerebrosidase Inhibitors: qHTS Assay for Human alpha-Galactosidase at pH 4.5 (AID 992); conditions: purified enzyme, fluorogenic substrate; series mostly up to 76.9 µM; note: 0% is about no effect
# Procedure, shortened: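 Human enzyme (2 nM) with 80 uM 4-methylumbelliferyl alpha-D-galactopyranoside in 50 mM citric acid, 0.005% Tween-20, pH 4.5, 20 min at room temperature. Compounds 0.7 nM–77 uM; fluorescence Ex 365/Em 440 after pH 10 stop; AC50 from Hill fits.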
# [17] = biological target: alpha-glucosidase (Oryza sativa, rice) (UniProt Q653V4); experiment: Counterscreen for Glucocerebrosidase Inhibitors: qHTS Assay for Rice alpha-Glucosidase at pH 5.0 (AID 997); conditions: rice alpha-glucosidase enzyme activity; series mostly up to 76.9 µM;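 note: 0% = full activity with enzyme and -100% = basal without enzyme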
# Procedure, shortened: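 Rice alpha-glucosidase (4 nM final) with 400 uM 4-methylumbelliferyl-alpha-D-glucopyranoside in citrate buffer pH 5.0, 20 min at room temperature, stopped at pH 10; fluorescence 365/440 nm, compounds 0.7 nM–77 uM, AC50 from Hill fits.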
# [18] = NCATS anti-infectives library activity on HEK293 viability as a counter-qHTS vs the C. elegans viability qHTS (AID 1745854); conditions: HEK293 viability counter-screen; series mostly up to 41.8 µM; note: % is set by controls: 0 for no effect and ±100 for the full control effect
# Procedure, shortened: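 HEK293 cells, 1500 per well, exposed 24 hr at 37C in 5% CO2 to compounds in a 1:5 titration, up to 41.7 uM final. Viability read as CellTiter-Glo luminescence after 10 min at room temperature.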
# [19] = biological target: Glucocorticoid receptor (Homo sapiens) (UniProt P04150); experiment: GR-GFP Redistribution (AID 450;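 active = compounds whose dose series gives a full or clear partial fitted curve of increased nuclear translocation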; note: potency is the fitted concentration of half-maximal effect); conditions: U2OS GR-GFP nuclear translocation, laser cytometry, 2 h
# [20] = biological target: Mitogen-activated protein kinase 10 (Mus musculus) (UniProt Q61831); experiment: JNK3 AlphaScreen Assay (AID 530; active = well fitted curve in either direction with a large enough effect, not every such curve was filed as active;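 note: kinase came from lysate of stimulated human HepG2 cells; signal reports phosphorylation of biotinylated GST-cJun 1-79 at Ser73 with 10 µM ATP; % is set by controls: 0 for no effect and ±100 for the full control effect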); conditions: JNK3 lysate, c-Jun phosphorylation; series mostly up to 57.1 µM
# Procedure, shortened: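 qHTS format: compounds tested as titrations against IL-1beta/TNF-alpha-activated HepG2 lysate JNK3 with biotin-GST-cJun substrate and 10 uM ATP at room temperature. Loss of anti-phospho-cJun AlphaScreen signal indicates inhibition.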
# [21] = biological target: Cytochrome P450 3A4 (Homo sapiens) (UniProt P08684); experiment: qHTS Assay for Inhibitors and Substrates of Cytochrome P450 3A4 (AID 884); conditions: recombinant CYP3A4, Luciferin-PPXE luminescence; series mostly up to 57.1 µM; note: potency is the fitted concentration of half-maximal effect; nearly all actives have a fitted effect of over 50% in size
# Procedure, shortened: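 20 nM human CYP3A4 with 25 uM Luciferin-PPXE (at KM) in 200 mM KPO4, preincubated 10 min with compound; NADPH regeneration started a 60 min RT reaction. Luciferin detected by luminescence, normalized to 57 uM ketoconazole as full inhibition.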
# [22] = biological target: Cytochrome P450 2D6 (Homo sapiens) (UniProt P10635); experiment: qHTS Assay for Inhibitors and Substrates of Cytochrome P450 2D6 (AID 891); conditions: recombinant CYP2D6, luciferin-ME EGE luminescence; series mostly up to 57.1 µM;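 note: luciferin methyl ether substrate demethylated by CYP2D6 with NADPH regeneration; % is set by controls: 0 for no effect and ±100 for the full control effect; nearly all actives have a fitted effect of over 60% in size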
# Procedure, shortened: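 Human CYP2D6 (5 nM) with 30 uM Luciferin-ME EGE (at Km) in 100 mM KPO4, compound preincubated 10 min, then NADPH regeneration system for 60 min at room temperature. Luciferin read by luminescence; normalized to 1.43 uM quinidine.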
# [23] = biological target: Cytochrome P450 2C19 (Homo sapiens) (UniProt P33261); experiment: qHTS Assay for Inhibitors and Substrates of Cytochrome P450 2C19 (AID 899); conditions: recombinant CYP2C19, luciferin-H EGE luminescence; series mostly up to 57.1 µM; note: % is set by controls: 0 for no effect and ±100 for the full control effect; nearly all actives have a fitted effect of over 60% in size
# Procedure, shortened: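 5 nM human CYP2C19 with 10uM Luciferin-H EGE (at KM) in 50mM KPO4, compound preincubated 10 min at 37C, then NADPH regeneration for 60 min at 37C. Luciferin read by luminescence after detection reagent; normalized to 57uM ketoconazole as full inhibition.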
# [24] = biological target: DNA dC->dU-editing enzyme APOBEC-3G (Homo sapiens) (UniProt Q9HC16); experiment: qHTS for inhibitors of Vif-A3G interactions: Validation (AID 588379); conditions: Vif-A3G protein interaction assay; series mostly up to 46.1 µM; note: 0% is about no effect
# Procedure, shortened: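 HeLa cells stably expressing Vif and A3G-eYFP, 700 cells/well, incubated overnight at 37 deg C, then exposed to compound overnight at 37 deg C. Inhibition of Vif-mediated degradation read as increased yellow fluorescence (Ex 488/Em 500-530) by laser-scanning cytometry.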
# Cytochrome P450 3A4 (Homo sapiens), sequence (P08684 whole entry, looked up): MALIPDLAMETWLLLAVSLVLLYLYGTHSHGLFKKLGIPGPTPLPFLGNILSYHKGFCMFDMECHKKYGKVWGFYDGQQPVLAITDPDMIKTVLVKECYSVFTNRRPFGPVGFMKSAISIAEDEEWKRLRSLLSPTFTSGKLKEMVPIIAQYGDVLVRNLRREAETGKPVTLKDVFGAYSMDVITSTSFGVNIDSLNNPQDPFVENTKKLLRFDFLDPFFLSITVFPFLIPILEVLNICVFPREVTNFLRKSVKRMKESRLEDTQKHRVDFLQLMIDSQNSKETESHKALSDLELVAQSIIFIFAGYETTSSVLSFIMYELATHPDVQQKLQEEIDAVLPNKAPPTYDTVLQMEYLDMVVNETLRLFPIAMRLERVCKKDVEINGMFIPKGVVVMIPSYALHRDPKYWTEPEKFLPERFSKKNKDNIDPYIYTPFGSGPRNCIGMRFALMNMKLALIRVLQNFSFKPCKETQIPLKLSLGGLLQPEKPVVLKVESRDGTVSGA
# Glucocorticoid receptor (Homo sapiens), sequence (P04150 whole entry, looked up, the tested form may be a part): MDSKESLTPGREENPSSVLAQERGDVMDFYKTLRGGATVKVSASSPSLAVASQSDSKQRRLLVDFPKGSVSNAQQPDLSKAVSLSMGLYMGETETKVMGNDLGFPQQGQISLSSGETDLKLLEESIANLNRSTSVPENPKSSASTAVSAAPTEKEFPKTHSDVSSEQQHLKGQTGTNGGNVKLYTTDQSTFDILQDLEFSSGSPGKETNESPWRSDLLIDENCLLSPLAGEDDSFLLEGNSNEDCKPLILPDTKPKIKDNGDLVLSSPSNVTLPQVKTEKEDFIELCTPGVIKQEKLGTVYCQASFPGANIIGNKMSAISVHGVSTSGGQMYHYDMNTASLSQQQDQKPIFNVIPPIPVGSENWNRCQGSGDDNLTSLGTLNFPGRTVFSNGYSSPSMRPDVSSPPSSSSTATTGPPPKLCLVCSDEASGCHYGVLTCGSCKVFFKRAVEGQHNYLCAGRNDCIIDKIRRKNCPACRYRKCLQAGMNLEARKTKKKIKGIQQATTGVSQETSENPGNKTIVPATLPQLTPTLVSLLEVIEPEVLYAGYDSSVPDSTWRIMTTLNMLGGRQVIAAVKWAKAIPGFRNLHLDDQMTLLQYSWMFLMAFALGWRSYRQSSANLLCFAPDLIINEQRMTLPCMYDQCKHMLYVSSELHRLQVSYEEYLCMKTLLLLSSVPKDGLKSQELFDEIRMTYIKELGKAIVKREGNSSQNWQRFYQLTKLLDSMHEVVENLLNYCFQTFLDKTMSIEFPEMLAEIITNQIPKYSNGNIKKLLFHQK
# Phenylethanolamine N-methyltransferase (Homo sapiens), sequence (P11086 whole entry, looked up): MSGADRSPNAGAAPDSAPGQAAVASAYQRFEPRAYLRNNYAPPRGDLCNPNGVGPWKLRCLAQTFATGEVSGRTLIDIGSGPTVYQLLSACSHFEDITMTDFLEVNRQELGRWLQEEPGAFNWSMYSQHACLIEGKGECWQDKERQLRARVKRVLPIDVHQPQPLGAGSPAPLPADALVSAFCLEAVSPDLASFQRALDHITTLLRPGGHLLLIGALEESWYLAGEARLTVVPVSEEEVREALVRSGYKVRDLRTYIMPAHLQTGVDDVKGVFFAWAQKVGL
# Catechol O-methyltransferase (Homo sapiens), sequence (P21964 whole entry, looked up): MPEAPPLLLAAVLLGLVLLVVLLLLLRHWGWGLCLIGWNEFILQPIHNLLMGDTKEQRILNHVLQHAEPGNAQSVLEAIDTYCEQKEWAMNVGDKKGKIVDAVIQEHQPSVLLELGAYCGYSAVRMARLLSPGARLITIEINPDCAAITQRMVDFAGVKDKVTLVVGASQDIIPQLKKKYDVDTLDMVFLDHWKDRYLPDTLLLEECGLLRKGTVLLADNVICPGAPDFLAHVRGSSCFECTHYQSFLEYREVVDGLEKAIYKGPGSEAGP
# Nicotinamide N-methyltransferase (Homo sapiens), sequence (P40261 whole entry, looked up): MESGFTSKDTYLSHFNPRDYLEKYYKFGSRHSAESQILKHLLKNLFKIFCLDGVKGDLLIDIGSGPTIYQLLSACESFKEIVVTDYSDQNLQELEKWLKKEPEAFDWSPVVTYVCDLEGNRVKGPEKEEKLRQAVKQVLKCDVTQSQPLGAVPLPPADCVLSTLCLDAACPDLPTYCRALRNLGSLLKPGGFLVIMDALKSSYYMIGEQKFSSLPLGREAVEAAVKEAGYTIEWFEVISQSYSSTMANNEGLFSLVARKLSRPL
# 3',5'-cyclic-AMP phosphodiesterase 4B (Homo sapiens), sequence (Q07343 whole entry, looked up): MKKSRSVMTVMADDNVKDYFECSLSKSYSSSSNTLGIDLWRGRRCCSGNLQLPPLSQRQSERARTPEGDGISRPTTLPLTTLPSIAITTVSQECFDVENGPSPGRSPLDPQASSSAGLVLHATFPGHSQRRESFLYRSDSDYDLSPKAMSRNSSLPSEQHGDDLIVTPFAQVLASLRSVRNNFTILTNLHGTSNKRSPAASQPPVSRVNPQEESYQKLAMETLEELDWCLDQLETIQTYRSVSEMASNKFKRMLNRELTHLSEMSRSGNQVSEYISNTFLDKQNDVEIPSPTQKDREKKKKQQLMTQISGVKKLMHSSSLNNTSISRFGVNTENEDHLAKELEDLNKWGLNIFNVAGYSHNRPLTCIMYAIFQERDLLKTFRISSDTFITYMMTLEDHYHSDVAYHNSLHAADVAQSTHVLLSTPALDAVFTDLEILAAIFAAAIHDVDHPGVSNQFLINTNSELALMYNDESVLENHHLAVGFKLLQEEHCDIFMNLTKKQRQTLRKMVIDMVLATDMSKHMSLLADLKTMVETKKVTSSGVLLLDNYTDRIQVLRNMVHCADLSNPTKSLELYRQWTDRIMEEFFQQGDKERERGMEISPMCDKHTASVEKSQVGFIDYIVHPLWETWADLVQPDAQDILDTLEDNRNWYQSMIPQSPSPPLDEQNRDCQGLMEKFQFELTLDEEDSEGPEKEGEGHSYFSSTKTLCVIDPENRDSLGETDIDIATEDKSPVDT
# Cytochrome P450 1A2 (Homo sapiens), sequence (P05177 whole entry, looked up): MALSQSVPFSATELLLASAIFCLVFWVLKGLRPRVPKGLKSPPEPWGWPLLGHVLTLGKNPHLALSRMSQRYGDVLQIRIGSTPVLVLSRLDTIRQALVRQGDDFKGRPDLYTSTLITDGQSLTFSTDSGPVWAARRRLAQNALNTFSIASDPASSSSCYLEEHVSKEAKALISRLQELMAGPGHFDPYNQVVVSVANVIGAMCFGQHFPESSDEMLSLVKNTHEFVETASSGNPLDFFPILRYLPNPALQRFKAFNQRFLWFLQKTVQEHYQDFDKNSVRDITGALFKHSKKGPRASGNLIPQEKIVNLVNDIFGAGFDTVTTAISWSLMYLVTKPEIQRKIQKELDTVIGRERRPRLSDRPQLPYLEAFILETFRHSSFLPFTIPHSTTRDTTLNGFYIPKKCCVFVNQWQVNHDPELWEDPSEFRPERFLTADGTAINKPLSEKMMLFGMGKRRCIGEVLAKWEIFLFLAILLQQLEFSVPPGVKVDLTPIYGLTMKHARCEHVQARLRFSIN
# Alpha-galactosidase A (Homo sapiens), sequence (P06280 whole entry, looked up): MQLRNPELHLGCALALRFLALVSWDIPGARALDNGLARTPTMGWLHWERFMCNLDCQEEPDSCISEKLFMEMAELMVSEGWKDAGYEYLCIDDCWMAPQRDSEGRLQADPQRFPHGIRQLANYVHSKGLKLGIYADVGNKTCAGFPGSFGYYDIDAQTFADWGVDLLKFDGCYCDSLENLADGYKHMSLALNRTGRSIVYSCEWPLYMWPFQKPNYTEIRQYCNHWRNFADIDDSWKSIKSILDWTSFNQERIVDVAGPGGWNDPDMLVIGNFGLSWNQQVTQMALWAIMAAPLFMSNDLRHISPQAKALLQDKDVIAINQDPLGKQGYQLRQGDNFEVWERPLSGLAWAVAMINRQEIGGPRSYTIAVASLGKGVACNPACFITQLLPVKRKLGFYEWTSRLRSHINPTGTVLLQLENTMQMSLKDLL
# Muscarinic acetylcholine receptor M1 (Rattus norvegicus), sequence (P08482 whole entry, looked up): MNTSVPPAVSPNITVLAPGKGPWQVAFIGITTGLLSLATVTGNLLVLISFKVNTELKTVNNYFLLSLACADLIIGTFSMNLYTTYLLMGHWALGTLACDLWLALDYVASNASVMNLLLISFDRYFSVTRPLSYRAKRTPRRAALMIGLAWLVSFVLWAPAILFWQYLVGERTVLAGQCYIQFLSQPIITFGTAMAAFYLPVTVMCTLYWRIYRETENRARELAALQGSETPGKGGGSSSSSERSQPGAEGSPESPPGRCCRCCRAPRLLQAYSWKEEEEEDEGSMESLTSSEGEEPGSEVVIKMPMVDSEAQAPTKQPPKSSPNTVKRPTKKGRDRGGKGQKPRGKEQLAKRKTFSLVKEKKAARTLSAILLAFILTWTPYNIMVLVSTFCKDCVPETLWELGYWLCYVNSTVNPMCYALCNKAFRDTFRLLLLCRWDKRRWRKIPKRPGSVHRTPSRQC
# Cytochrome P450 2D6 (Homo sapiens), sequence (P10635 whole entry, looked up): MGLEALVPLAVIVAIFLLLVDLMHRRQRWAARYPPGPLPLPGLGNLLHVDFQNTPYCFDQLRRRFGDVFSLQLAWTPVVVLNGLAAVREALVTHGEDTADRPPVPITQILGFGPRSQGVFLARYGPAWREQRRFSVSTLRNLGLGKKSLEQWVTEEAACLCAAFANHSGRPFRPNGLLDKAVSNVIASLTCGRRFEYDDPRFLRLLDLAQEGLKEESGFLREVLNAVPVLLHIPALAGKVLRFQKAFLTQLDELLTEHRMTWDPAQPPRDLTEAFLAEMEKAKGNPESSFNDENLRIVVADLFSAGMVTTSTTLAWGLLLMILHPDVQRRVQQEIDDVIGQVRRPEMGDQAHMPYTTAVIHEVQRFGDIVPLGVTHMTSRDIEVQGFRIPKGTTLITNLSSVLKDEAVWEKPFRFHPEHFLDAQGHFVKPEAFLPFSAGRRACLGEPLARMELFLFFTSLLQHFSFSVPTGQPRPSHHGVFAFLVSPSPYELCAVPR
compound,measurement,setting,value
CC(C)c1nccn1CCCNC(=O)c1ccc(-c2cccc(F)c2)nc1,activity,[1],4.81%
same,"activity change, negative = inhibition",[2],3.97%
same,activity,[3],9.65%
same,activity,[4],-0.0651%
O=c1cc(O)cc(/C=C\c2ccc(O)c(O)c2)o1,"activity change, negative = inhibition",[5],-18.8% [at 38 µM] (inactive)
same,Potency,[6],inactive
same,"activity change, negative = inhibition",[7],-13.6% [at 38 µM] (inactive)
same,Potency,[8],> 46 µM (inactive)
same,Potency,[9],inactive
same,Potency,[10],inactive
same,outcome,[11],inactive
same,Potency,[12],1.26 µM (active)
same,Potency,[13],inactive
same,outcome,[14],inactive
same,outcome,[15],inactive
same,outcome,[16],inactive
same,outcome,[17],inactive
same,activity,[1],135%
same,Potency,[2],24.3 µM (active)
same,activity,[3],-15.8%
same,activity,[4],-1.5%
O=c1cc(-c2ccc(O)c(O)c2)oc2c([C@@H]3O[C@H](CO)[C@@H](O)[C@H](O)[C@H]3O)c(O)cc(O)c12,Potency,[18],inactive
COc1ccc(-c2oc3ccc(C)cc3c(=O)c2O)cc1OC,Potency,[19],> 46 µM (inactive)
same,Potency,[8],> 46 µM (inactive)
same,Potency,[20],inactive
same,Potency,[9],inactive
same,Potency,[21],3.98 µM (active)
same,outcome,[11],inactive
same,Potency,[22],inactive
same,Potency,[23],inactive
same,outcome,[24],inactive
same,activity,[1],-1%
same,"activity change, negative = inhibition",[2],0%
same,activity,[3],1.6%
same,activity,[4],4.32%
CC(C)Cn1c(=O)c2ccccc2n2c(CCC(=O)N3CCN(c4ccccc4F)CC3)nnc12,activity,[1],2.07%
same,"activity change, negative = inhibition",[2],0%
same,activity,[3],-58.2%
same,activity,[4],-8.56%
CCN(CC)Cc1cnc2c(C(=O)N3CCCN4CCC[C@H]4C3)cnn2c1,activity,[1],-42.2%
same,"activity change, negative = inhibition",[2],7.01%
same,activity,[3],12.3%
same,activity,[4],8.45%
CC(C)Cn1c(=O)c2ccccc2n2c(CCC(=O)N3CCN(Cc4ccccc4)CC3)nnc12,activity,[1],0.0224%
same,"activity change, negative = inhibition",[2],2.81%
same,activity,[3],-55.9%
same,activity,[4],-3.34%
CCOC(=O)c1cc2n(n1)CC(C)(C(=O)NCCC(C)C)N(c1ccccc1C)C2=O (stereo unspecified),activity,[1],2.78%
same,Potency,[2],inactive
same,activity,[3],3.85%
same,activity,[4],1.34%
